We go through twelve compounds from PubChem BioAssay.

Test [1] can be described thus: HepG2 liver cancer cell viability effects, profiling panel, resazurin fluorescence, 24 h, PK04 Diversity Set (AID 1172). Further: test concentration not given here. As to conditions: higher = more signal. In general terms: The colour change of resazurin is a common sign of viable cells or microbes.
Test [2] in a line: basal S. cerevisiae growth modulation, no modifier, primary screen, OD600, strain BY4716, 24 h, basal condition (AID 1173). As to conditions: OD600, 24 h, higher = more signal, called active from +8 up or from −8 down.
Test [3] can be described thus: MM1S myeloma cell viability, profiling panel, resazurin fluorescence, basal, 24 h, PK04 Diversity Set (AID 1174).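 Further: MM1S multiple myeloma cell line; test concentration not given here.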 As to conditions: higher = more signal, called active from +8 up or from −8 down.
In test [4] the target is Dihydroorotate dehydrogenase (quinone), mitochondrial (Plasmodium falciparum (isolate 3D7)) (UniProt Q08210). As to the kind of experiment: PfDHODH enzyme inhibitors, primary screen, biochemical, C-terminal His tag, absorbance 600 nm (AID 1175).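 Further: recombinant parasite enzyme with a five histidine tag at its C terminus; test concentration not given here.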 As to conditions: DCIP absorbance 600 nm, higher = more signal, called active from +8 up or from −8 down.
The nature of test [5]: P. aeruginosa biofilm formation inhibitors, primary screen, strain PAO1, LB-PBS medium, absorbance 600 nm (AID 1176). Further: test concentration not given here. As to conditions: P. aeruginosa PAO1 growth/biofilm, A600, 12 h; higher = more signal.
Test [6] can be described thus: S. cerevisiae RM11-1a growth modifiers, primary screen, strain RM11-1a, OD600, basal, 24 h (AID 1177).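 Further: cultures grown under basal conditions with no added stressor; test concentration not given here.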 As to conditions: OD600, 24 h, higher = more signal, called active from +8 up or from −8 down.
The nature of test [7]: E. coli acrAB mutant growth effects, primary screen, E. coli filamentation inducers, strain DRC39, OD650, 24 h (AID 1178).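 Further: growth measured as culture turbidity by optical density at 650 nm; test concentration not given here.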 As to conditions: higher = more signal, called active from +8 up or from −8 down.
Test [8] in a line: E. coli acrAB mutant growth effects, primary screen, E. coli filamentation inducers, strain DRC39, OD650, 48 h (AID 1179).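 Further: screen aims at cell division blockers that make cells filament.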 As to conditions: E. coli DRC39 delta-acrAB growth, higher = more signal, called active from +8 up or from −8 down.
Test [9] is described as follows: RPMI8226 myeloma cell viability, profiling panel, resazurin fluorescence, basal, 24 h, PK04 Diversity Set (AID 1180).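 Further: RPMI8826 multiple myeloma cell line at 5000 cells per well; test concentration not given here.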 As to conditions: higher = more signal.
The target of test [10] is E3 ubiquitin-protein ligase XIAP (Homo sapiens) (UniProt P98170). As to the kind of experiment: XIAP binders, primary screen, biophysical, small-molecule microarray, fluorescence 635 nm (AID 1181).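 Further: score merges 667 nm emission and signal to noise over triplicate slides.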 As to conditions: small-molecule microarray binding, higher = more signal.

Calls of active or inactive are those of the source. Unless noted, how the calls were made is not given here.

Chain of E3 ubiquitin-protein ligase XIAP (Homo sapiens) (P98170 whole entry, looked up): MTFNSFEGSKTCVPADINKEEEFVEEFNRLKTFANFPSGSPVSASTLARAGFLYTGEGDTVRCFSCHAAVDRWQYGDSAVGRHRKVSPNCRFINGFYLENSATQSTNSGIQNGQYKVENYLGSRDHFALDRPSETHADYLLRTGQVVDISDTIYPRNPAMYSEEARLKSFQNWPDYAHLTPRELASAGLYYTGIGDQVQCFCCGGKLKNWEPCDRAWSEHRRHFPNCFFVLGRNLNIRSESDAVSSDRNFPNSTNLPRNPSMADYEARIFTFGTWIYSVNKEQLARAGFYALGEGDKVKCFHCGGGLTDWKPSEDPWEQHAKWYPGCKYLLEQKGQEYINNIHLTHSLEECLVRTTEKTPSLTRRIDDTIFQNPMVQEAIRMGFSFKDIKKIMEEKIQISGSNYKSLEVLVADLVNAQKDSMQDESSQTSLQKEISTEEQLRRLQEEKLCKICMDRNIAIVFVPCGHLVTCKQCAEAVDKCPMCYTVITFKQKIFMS
Chain of Dihydroorotate dehydrogenase (quinone), mitochondrial (Plasmodium falciparum (isolate 3D7)) (Q08210 whole entry, looked up): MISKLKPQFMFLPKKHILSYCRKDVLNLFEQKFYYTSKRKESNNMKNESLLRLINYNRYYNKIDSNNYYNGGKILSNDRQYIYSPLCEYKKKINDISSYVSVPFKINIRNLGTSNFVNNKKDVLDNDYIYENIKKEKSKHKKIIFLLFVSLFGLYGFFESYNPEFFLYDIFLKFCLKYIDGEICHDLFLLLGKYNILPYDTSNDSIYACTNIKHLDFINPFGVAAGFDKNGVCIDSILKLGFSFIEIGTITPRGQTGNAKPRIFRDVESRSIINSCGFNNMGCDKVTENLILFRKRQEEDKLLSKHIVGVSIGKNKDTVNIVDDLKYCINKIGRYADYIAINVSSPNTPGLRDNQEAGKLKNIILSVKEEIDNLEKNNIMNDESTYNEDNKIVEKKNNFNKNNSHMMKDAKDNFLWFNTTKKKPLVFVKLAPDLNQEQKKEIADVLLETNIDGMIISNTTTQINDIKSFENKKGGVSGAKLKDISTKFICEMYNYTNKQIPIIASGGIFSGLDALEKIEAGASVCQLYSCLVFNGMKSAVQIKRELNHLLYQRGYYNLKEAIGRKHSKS

With `COCCCNC(=O)[C@@]1(Cc2ccccc2I)c2ccccc2C(=O)N(Cc2ccccc2)[C@H]1c1ccc(CO)cc1`, the z-score is 0.348 in test [1]; 0.346 (inactive) in test [2]; 1.01 (inactive) in [3]; -0.205 (inactive) in [5]; 2.28 (inactive) in test [6]; 0.322 (inactive) in [7]. In addition, the z-score in test [8] was -0.15 (inactive); in [9], 1.5. Moreover, the composite z-score in test [4] was 1.17 (inactive); in [10] it was -0.193.

With `CCCC[C@H]1OB(O)C[C@H]2C1=C(C)Cn1c(=O)n(-c3ccccc3)c(=O)n12`, the z-score in test [1] was 0.916; in [2], 0.422 (inactive); in [3], -0.441 (inactive); in [5] it was -0.638 (inactive); in test [6], 0.218 (inactive); in [7], -0.13 (inactive). Moreover, the z-score was -0.605 (inactive) in [8] and 0.191 in [9]. Further, the composite z-score is -0.0299 (inactive) in [4] and -0.0599 in [10].

As to `O=C(NCC(F)(F)F)[C@@H]1c2ccccc2C(=O)N(Cc2ccccc2)[C@H]1c1ccc(CO)cc1`, the z-score in [1] is -0.699; in test [2], -0.0657 (inactive); in test [3] it was -0.294 (inactive); in test [5] it was -0.0654 (inactive); in [6], 0.0566 (inactive); in test [7] it was 0.126 (inactive). Moreover, the z-score was 0.606 (inactive) in [8] and 0.368 in [9]. For the same compound, the composite z-score in test [4] is -1.09 (inactive); in test [10], -0.239.

With `O=C1OCC=C[C@H]2OC34C=CCN(Cc5ccccc5)C(=O)[C@H]3N(CCCO)C(=O)[C@@H]4[C@@H]12` (stereo not given in full), the z-score in [1] was 0.0395; in [2] it was -0.616 (inactive); in [3] it was -0.0608 (inactive); in test [5], -0.0963 (inactive); in test [6] it was 0.242 (inactive); in [7] it was -0.658 (inactive). Moreover, the z-score was 0.122 (inactive) in test [8] and -0.0906 in test [9]. Besides, the composite z-score in test [4] is -1.55 (inactive); in test [10] it was 0.643.

Consider `C=C[C@H](C)[C@H](OC(=O)Nc1ccc(OC)cc1)c1ccc(O)c2ccccc12`, for which the z-score is -0.475 in [1]; -18.5 (active) in [2]; -2.68 (inactive) in test [3]; 0.908 (inactive) in test [5]; -17 (active) in test [6]; 0.405 (inactive) in test [7]. Also, the z-score in test [8] was -0.0111 (inactive); in test [9], -2.21. Moreover, the figures for the composite z-score in test [4] and in test [10] were -1.79 (inactive) and -0.003, respectively.

Consider `CC[C@@H]1C=C(C(=O)O)[C@H](c2ccc(C(C)C)cc2)N1S(=O)(=O)c1ccc(C)cc1`, for which the z-score in test [1] was -0.892; in test [2] it was -1.01 (inactive); in [3] it was -0.725 (inactive); in test [5], 0.16 (inactive); in [6], -1.27 (inactive); in test [7], -0.862 (inactive). The figures for the z-score in [8] and in [9] were 0.133 (inactive) and -2.23, respectively. In addition, the composite z-score in [4] is -0.976 (inactive); in test [10], 0.198.

On to `C=C(CCCC)C(=O)CC[C@@H](OC(=O)c1ccccc1-c1ccccc1C(=O)O)c1ccc(CO)o1`, for which the z-score in test [1] is 0.0232; in [2] it was -0.712 (inactive); in [3], 0.225 (inactive); in [5] it was 1.32 (inactive); in [6], -0.279 (inactive); in test [7], -0.079 (inactive). Further, the z-score in test [8] is -0.218 (inactive); in [9] it was -0.0459. Also, the composite z-score was -2.93 (inactive) in [4] and 0.0842 in [10].

For the compound `COc1ccc([Si](C)(C)[C@@H]2[C@@H](CCO)O[C@]3(C(=O)N(Cc4ccccc4)c4ccc(N(C=O)c5ccccc5)cc43)[C@H]2C)cc1`, the z-score in test [1] was -0.131; in test [2] it was 1.59 (inactive); in [3], -1.54 (inactive); in test [5], 3.19 (inactive); in test [6] it was 5.4 (inactive); in [7], 1.23 (inactive). For the same compound, the z-score in [8] was 0.843 (inactive); in test [9], -1.6. In addition, the composite z-score in [4] is 0.186 (inactive); in [10], 0.0031.

As to `C=CCC(OC(C)=O)[C@@H]1[C@@H](N(Cc2cc3ccccc3o2)C(=O)c2cccc3ccccc23)c2cc(OCCCO)ccc2N1C(=O)Cc1ccc(OC)cc1` (stereo not given in full), the z-score in [1] is -1.29; in [2] it was -0.149 (inactive); in test [3], -1.17 (inactive); in test [5], -0.334 (inactive); in test [6] it was 0.196 (inactive); in test [7] it was -0.386 (inactive). Further, the values for the z-score in test [8] and in test [9] were -0.725 (inactive) and -1.17, respectively. Moreover, the values for the composite z-score in [4] and in test [10] were 0.507 (inactive) and 0.211, respectively.

`COC(=O)[C@@]1(Cc2ccc(F)cc2)[C@H]2c3cc(C(=O)N4CCCC4)n(CCc4ccc(OC)c(Br)c4)c3C[C@H]2CN1C(=O)c1ccccc1`: the z-score in test [1] was -1.25; in [2], 0.836 (inactive); in test [3], -2.83 (inactive); in [5], 1.07 (inactive); in [6], 0.264 (inactive); in [7], -0.588 (inactive). Also, the z-score in test [8] is 0.123 (inactive); in test [9], -4.16. Further, the figures for the composite z-score in test [4] and in [10] were -0.163 (inactive) and 0.183, respectively.

Regarding `O[C@@H](Cc1ccccc1)[C@@H](/C=C/c1ccccc1)NCc1ccccc1Br`, the z-score in [1] is 0.13; in [2], -6.87 (inactive); in [3] it was 0.119 (inactive); in test [5] it was -0.107 (inactive); in [6] it was -0.955 (inactive); in [7] it was 0.429 (inactive). The z-score in test [8] was -0.21 (inactive); in test [9], 0.115. Also, the composite z-score was -1.05 (inactive) in [4] and -0.214 in test [10].

For `C=CCN1C(=O)[C@@]2(O[C@@H](CCO)[C@H]([Si](C)(C)c3ccc(OC)cc3)[C@H]2C)c2cc(N3C(=O)COc4ccccc43)ccc21`, the z-score in test [1] is -6.28; in [2], 0.445 (inactive); in test [3], -8.85 (active); in test [5], -0.258 (inactive); in [6], 3.31 (inactive); in [7] it was 1.09 (inactive). The z-score in test [8] was 0.338 (inactive); in [9], -6.27. The composite z-score in test [4] was 0.428 (inactive); in test [10], -0.031.
